Source: PubChem
Shown are actives, neighbours in structure and some others; about 2.5% of the full set was active somewhere.
ASK1 inh = human ASK1 kinase inhibition, primary screen; Q99683; inhibition, % at 7.44 µM; AlphaScreen MKK6 phosphorylation by ASK1, luminescence; AID 1159602; 22,000 tested, 0.99% active; in the data active means inhibition above about 35%;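 further: 0% = median of compound wells and 100% = no enzyme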
Target sequence (Q99683 whole entry, looked up): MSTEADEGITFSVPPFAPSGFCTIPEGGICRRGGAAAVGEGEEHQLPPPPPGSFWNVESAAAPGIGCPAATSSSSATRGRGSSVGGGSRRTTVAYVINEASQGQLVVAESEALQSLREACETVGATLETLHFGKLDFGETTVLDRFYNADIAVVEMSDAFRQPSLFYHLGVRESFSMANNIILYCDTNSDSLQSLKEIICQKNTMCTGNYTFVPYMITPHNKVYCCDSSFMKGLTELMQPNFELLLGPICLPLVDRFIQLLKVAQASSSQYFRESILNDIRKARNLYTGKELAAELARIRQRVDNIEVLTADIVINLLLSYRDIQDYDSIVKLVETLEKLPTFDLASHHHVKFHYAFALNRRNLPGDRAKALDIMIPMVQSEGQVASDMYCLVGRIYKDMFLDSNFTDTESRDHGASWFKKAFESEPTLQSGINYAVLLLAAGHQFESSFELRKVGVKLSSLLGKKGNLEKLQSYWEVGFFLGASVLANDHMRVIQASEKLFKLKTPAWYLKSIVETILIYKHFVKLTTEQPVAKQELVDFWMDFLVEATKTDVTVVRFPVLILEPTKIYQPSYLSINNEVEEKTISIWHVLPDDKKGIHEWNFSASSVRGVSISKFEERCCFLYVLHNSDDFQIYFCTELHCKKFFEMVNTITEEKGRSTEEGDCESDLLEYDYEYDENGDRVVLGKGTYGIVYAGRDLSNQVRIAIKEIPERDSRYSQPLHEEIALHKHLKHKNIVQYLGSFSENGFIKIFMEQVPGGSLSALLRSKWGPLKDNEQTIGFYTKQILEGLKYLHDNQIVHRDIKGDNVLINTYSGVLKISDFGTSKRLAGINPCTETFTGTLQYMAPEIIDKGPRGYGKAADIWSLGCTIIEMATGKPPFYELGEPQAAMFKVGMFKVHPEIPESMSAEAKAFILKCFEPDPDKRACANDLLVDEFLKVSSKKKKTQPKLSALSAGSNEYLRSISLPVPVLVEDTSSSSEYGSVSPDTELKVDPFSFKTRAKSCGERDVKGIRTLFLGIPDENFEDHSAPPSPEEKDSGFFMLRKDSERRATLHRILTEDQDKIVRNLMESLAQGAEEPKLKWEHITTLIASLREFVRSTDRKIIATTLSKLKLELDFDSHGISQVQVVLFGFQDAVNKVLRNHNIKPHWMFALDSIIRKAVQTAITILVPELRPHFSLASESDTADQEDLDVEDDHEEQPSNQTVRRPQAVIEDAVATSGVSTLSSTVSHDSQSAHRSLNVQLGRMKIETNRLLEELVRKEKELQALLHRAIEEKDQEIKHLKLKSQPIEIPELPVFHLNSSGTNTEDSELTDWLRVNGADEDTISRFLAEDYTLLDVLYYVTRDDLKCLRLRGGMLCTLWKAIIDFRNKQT
ULK1 primary = inhibitors of human ULK1 kinase. O75385. AlphaScreen Atg13 phosphorylation by ULK1, luminescence. inhibition, % at 5.96 µM. 30,000 tested, 1.9% active. AID 1259251; in the data active means inhibition above about 43%;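 further: 0% = median of compound wells and 100% = no enzyme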
TruHits interf = interferes with AlphaScreen TruHits signal in ASK1 counter-screen | AID 1159604 | 220 tested, 20% active | IC50, µM | shares compounds with ASK1 inh | AlphaScreen TruHits beads, signal interference counterscreen;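 active means IC50 of 10 µM or lower in the counterscreen; inactive means IC50 above 10 µM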;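 further: loss of AlphaScreen light from TruHits beads alone with no ASK1 enzyme present; potency of signal reduction so a low IC50 flags an assay artifact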
The depositor's hits bear a star; i = inactive; . = no result given; ! = not confirmed by another sample.

SMILES | ASK1 inh | ULK1 primary | TruHits interf
FC(F)(F)c1ccc(Nc2nccc(Nc3ccc4c(c3)OCO4)n2)cc1 | 12.8 | -22.2 | .
COc1cc(Nc2nc(Nc3cccc(N(C)C)c3)ncc2C)cc(OC)c1OC | 21.2 | 62.9* | .
Cc1cc(Nc2ccc3c(c2)OCO3)nc(Nc2ccc(N3CCOCC3)cc2)n1 | 73.4* | -17.7 | i
CC(C)n1cnc2c(NCc3cccc(C(F)(F)F)c3)nc(N3CCN(Cc4ccc5c(c4)OCO5)CC3)nc21 | 37.0* | -15.9 | >20
CC(=O)Nc1ccc(Nc2ccnc(Nc3nc4ccccc4n3C)n2)cc1 | -11.2 | -4.4 | .
C=CCC1(O)C=C2c3cc(OC)c(OC)cc3CC(C)(C)N2C1=O (centres undefined) | . | 8.3 | .
COc1ccc(CCNc2nc(Nc3cccc(N(C)C)c3)nc3cc(OC)c(OC)cc23)cc1 | 61.1* | -8.9 | 7.62*
Cc1cccc(OCc2nc3ccc(-c4ccnc(N)n4)cc3[nH]2)c1 | 7.7 | 67.6* | .
O=C(NC1CCN(Cc2ccccc2)CC1)C1CCN(c2ccc(Nc3ccccc3)nn2)CC1 | 0.8 | 0.3 | .
COc1cc(Nc2nc(NCCN(C(C)C)C(C)C)c3ncn(Cc4ccc(C(F)(F)F)cc4)c3n2)cc(OC)c1OC | -5.7 | -37.6 | .
c1ccc(OCCNc2nc(N3CCN(Cc4ccc5c(c4)OCO5)CC3)nc3c2ncn3C2CCCCC2)cc1 | 38.7* | 15.8 | >20.1
Cc1cnc(Nc2cccc(N(C)C)c2)nc1Nc1ccccc1 | 14.8 | 23.3 | .
NC(=O)c1cccnc1 | . | -13.3 | .
Nc1nc(Nc2ccc(N3CCOCC3)cc2)cc(NC2CCN(Cc3ccccc3)CC2)n1 | 43.0*! | 19.2 | >23.1
COc1ccc(CCNc2ccnc(Nc3ccc(N4CCOCC4)cc3)n2)cc1 | 42.5* | 7.9 | i
CC(=O)Nc1ccc(Nc2cc(C)nc(Nc3ccc(C(F)(F)F)cc3)n2)cc1 | 28.3 | -34.3 | .
Fc1cc(-c2ccnc(Nc3ccc(N4CCOCC4)cc3)n2)cc(N2CCN(C3CC3)CC2)c1 | 39.7* | 56.0* | >19.2
c1ccc(CCn2nc(-c3ccnc(Nc4ccc(N5CCOCC5)cc4)c3)cc2Nc2ccccc2)cc1 | 56.2* | -12.5 | >19.2
COc1ccc(CC(=O)Nc2ncc3ccc(-c4cn[nH]c4)cc3c2C#N)cc1 | -38.9 | 5.5 | .
COc1cc2nc(Nc3ccc(N4CCOCC4)cc3)nc(Nc3ccc4c(c3)OCO4)c2cc1OC | 54.0* | -1.1 | 4.84*
FC(F)(F)c1ccc(Cn2cnc3c(NCc4cccc(C(F)(F)F)c4)nc(Nc4ccccc4)nc32)cc1 | 15.3 | 0.3 | .
CC(=O)Nc1ccc(Nc2ccnc(Nc3ccccc3)n2)cc1 | -13.3 | 3.8 | .
COCCNC(=O)c1ccc2c(c1)CC(C(=O)Nc1ccc(-c3cn[nH]c3)cc1OC)CO2 (centres undefined) | -11.6 | -2.1 | .
COc1cc(NC(=O)c2cccc(-n3ncc4cc(Nc5ccccc5)ccc43)c2)cc(OC)c1OC | -4.2 | -40.3 | .
Cc1cccc(Nc2ccc3c(cnn3-c3cccc(C(=O)NCCN4CCN(CC5CC5)CC4)c3)c2)c1Cl | 35.8* | -35.0 | >19.2
SMILES | ASK1 inh | ULK1 primary | TruHits interf
NC(=O)c1ccccc1Nc1nc(Nc2ccc(N3CCOCC3)c(F)c2F)ncc1Cl | -51.7 | 38.8 | .
Cc1cc(Nc2ccccc2)nc(Nc2ccncn2)n1 | 6.6 | -0.2 | .
CNC(=O)c1cc(F)ccc1Nc1cc(Nc2ccc(NC(C)=O)cc2)ncc1C(F)(F)F | 3.1 | 79.1* | .
NC(=O)c1ccccc1Nc1cc(Oc2ccccc2F)ncc1C(F)(F)F | 0.8 | -8.3 | .
COc1cc(Nc2nc(N3CCN(c4ccccn4)CC3)nc3c2ncn3Cc2ccc(C(F)(F)F)cc2)cc(OC)c1OC | 27.2 | -16.4 | .
O=C(Nc1ccc(N2CCOCC2)cc1)c1cncc(-c2ccc(N3CCOCC3)nc2)c1 | 10.5 | 15.4 | .
Nc1nc(Nc2ccc3c(c2)OCO3)cc(Nc2ccncn2)n1 | 23.7 | 7.8 | .
Cc1cc(NCCc2ccc(O)cc2)nc(N2CCN(Cc3ccc4c(c3)OCO4)CC2)n1 | 37.0* | 7.9 | >18.1
COc1ccc(CCNC(=O)c2ccc3nc(N4CCCC4CO)sc3c2)cc1 (centres undefined) | -5.4 | -4.4 | .
Cc1nc(-c2ccc3cnc(Nc4ccc(-n5cnc(N6CCOCC6)n5)cc4)nc3c2)n[nH]1 | -20.5 | 19.1 | .
Cn1ncnc1-c1ccccc1Nc1nc(Nc2ccc(N3CCOCC3)cc2)ncc1Cl | -8.0 | 78.0* | .
N[C@H](Cc1ccc(Br)cc1)C(=O)N1CC[C@H](C(=O)Nc2ccc3[nH]ncc3c2)C1 | -7.0 | 12.2 | .
Nc1nc(NCCN2CCOCC2)cc(NCCN2CCOCC2)n1 | -29.0 | 2.8 | .
COc1cc2nc(Nc3ccc(-n4ccnc4)cc3)nc(Nc3ccc4c(c3)OCO4)c2cc1OC | 49.0* | -161.9 | >20
COc1ccc(CCNc2nc(N3CCN(Cc4ccc5c(c4)OCO5)CC3)nc3c2ncn3C2CCCCC2)cc1 | 47.6* | 14.6 | >22.5
OCc1ccccc1Nc1ccnc(Nc2ccc(N3CCOCC3)cc2)c1 | -3.2 | 6.5 | .
CC(C)[C@H](O)C(=O)N[C@H]1CC[C@H](C(=O)Nc2ccc3[nH]ncc3c2)C1 | -1.4 | 5.3 | .
COc1nc(Nc2ccc(Oc3ccccc3)cc2)nc(-c2cccc(C(C)=O)c2)n1 | 1.1 | -4.8 | .
c1cc(Nc2ccc(N3CCOCC3)cc2)cc(Nc2ccc(N3CCOCC3)cc2)n1 | 29.1 | 6.4 | .
O=C(Nc1ccc(Oc2ccccc2)cc1)c1csc(-c2cccs2)n1 | 5.9 | -10.3 | .
FC(F)(F)c1ccc(Cn2cnc3c(NCCN4CCOCC4)nc(N4CCN(Cc5ccc6c(c5)OCO6)CC4)nc32)cc1 | 6.5 | -42.1 | .
Cc1ncn(-c2ccc(Nc3ncc4cccc(-c5ccc6cnn(C)c6c5)c4n3)cc2)n1 | 28.1 | -22.4 | .
CCN(CC)c1nc(NCCc2ccc(O)cc2)nc(Nc2cnccn2)n1 | 10.9 | 2.0 | .
CCNc1ncc(C(=O)NCCCN2CCCC2=O)s1 | 1.5 | -3.1 | .
c1cc(Nc2ccc3c(c2)OCO3)nc(Nc2ccc(N3CCOCC3)cc2)n1 | 47.8* | -4.5 | >20.3
SMILES | ASK1 inh | ULK1 primary | TruHits interf
O=C(Cc1cn(-c2ccc(N3CCN(Cc4ccc5c(c4)OCO5)CC3)nn2)c2ccccc12)Nc1ccc(N2CCOCC2)cc1 | 38.8* | 21.5 | >20
CC(C)n1cnc2c(Nc3ccc4c(c3)OCO4)nc(N3CCN(Cc4ccc5c(c4)OCO5)CC3)nc21 | 15.8 | 23.7 | .
COc1nc(Nc2cccnc2)nc(Nc2cc(OC)c(OC)c(OC)c2)n1 | 4.2 | 2.2 | .
O=C(Nc1ccc2c(c1)OCO2)c1cccc(Nc2ccc(-n3ccnc3)cc2)c1 | -5.2 | 3.4 | .
Cn1ncc(-c2ccnc(Nc3ccc(N4CCOCC4)cc3)c2)c1Nc1ccccc1 | 19.1 | 12.2 | .
Nc1nccc(-c2ccc3nc(CCOc4ccc(CC(=O)NC5CC5)cc4)[nH]c3c2)n1 | 5.9 | 11.3 | .
O=C(Nc1ccc(N2CCOCC2)cc1)c1csc(NCc2cccnc2)n1 | -13.7 | 37.4 | .
COc1cc(NC(=O)c2cccc(-n3cc(NC(=O)Nc4c(C)cccc4Cl)cn3)c2)cc(OC)c1OC | 40.4* | -1.5 | >19.2
O=C(Nc1ccc2[nH]ncc2c1)C1CCCNC1 (centres undefined) | 10.6 | 37.6 | .
COc1ccc(Nc2nccc(-c3cc(C#N)cc(N4CCOCC4)c3)n2)cc1 | 29.9 | 4.1 | .
CC(C)n1cnc2c(Nc3ccc4c(c3)OCO4)nc(Nc3ccc(N4CCOCC4)cc3)nc21 | 36.1* | 11.9 | >20
